PMC7862700, “An all-to-all approach to the identification of sequence-specific readers for epigenetic DNA modifications on cytosine”

These sequences were tested against T1, ERF (Homo sapiens, UniProt P50548 1-548) (assay: DAPPL (digital affinity profiling via proximity ligation, sequencing); 10 mM Tris-HCl pH 7.5, 50 mM NaCl, 1 mM DTT, 4% glycerol, room temperature, 30 min; GST-TFs on glutathione beads, 16-mer random dsDNA library, 0.1% formaldehyde crosslink after washing; high values mean tight binding). Conditions: protein: recombinant; tags: N-terminal GST; dsDNA, one strand shown.
T1 sequence: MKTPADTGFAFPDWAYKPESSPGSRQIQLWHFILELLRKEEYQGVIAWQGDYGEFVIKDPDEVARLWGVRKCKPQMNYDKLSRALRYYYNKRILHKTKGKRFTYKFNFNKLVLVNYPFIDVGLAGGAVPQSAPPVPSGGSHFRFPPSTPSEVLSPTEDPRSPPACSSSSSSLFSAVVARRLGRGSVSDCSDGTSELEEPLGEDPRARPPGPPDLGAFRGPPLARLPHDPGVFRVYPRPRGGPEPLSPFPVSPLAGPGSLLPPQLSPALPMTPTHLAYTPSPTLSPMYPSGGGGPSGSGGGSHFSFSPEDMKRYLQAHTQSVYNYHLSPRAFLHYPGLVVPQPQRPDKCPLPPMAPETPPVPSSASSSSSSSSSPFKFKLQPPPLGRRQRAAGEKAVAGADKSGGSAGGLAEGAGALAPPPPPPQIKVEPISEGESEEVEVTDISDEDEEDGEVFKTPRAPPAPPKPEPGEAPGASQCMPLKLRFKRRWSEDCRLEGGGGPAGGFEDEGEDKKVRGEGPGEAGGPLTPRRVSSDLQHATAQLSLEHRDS
Method in brief: (§1)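 Human transcription factors were made in yeast as GST fusions, captured on glutathione beads and barcoded with DNA. With a tag-only sample included, the pool was incubated with 200 nmole of a random double-stranded 16-mer DNA library in Tris/NaCl/DTT/glycerol buffer at room temperature for 30 min, then crosslinked with 0.1% formaldehyde after washing, ligated by proximity, amplified and sequenced. For binding signal, each hexamer's read frequency for a factor is divided by its frequency for the tag-only sample.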
In the case of CACTAA, the binding signal is reported as 1.21 fold enrichment (6-mer frequency, TF over GST control). With CCGCCT the binding signal was 1.35 fold enrichment (6-mer frequency, TF over GST control). AATGTC was tested, and the binding signal was 1.17 fold enrichment (6-mer frequency, TF over GST control). In the case of CGATTT, the binding signal is reported as 1.09 fold enrichment (6-mer frequency, TF over GST control). CGTTCG was tested, and the binding signal was 1.52 fold enrichment (6-mer frequency, TF over GST control). CTATAT was tested, and the binding signal was 1.48 fold enrichment (6-mer frequency, TF over GST control). In the case of TCGCTC, the binding signal is reported as 1.35 fold enrichment (6-mer frequency, TF over GST control). AAAACC was tested, and the binding signal was 1.22 fold enrichment (6-mer frequency, TF over GST control). With TTTTGG the binding signal was 1.47 fold enrichment (6-mer frequency, TF over GST control). For TATTCC, the binding signal was 1.49 fold enrichment (6-mer frequency, TF over GST control). With ACGTCC the binding signal was 1.49 fold enrichment (6-mer frequency, TF over GST control). For ATACCC, the binding signal was 1.14 fold enrichment (6-mer frequency, TF over GST control). In the case of ATTCTA, the binding signal is reported as 1.32 fold enrichment (6-mer frequency, TF over GST control). In the case of AACTTT, the binding signal is reported as 1.27 fold enrichment (6-mer frequency, TF over GST control). With ATCTAA the binding signal was 1.2 fold enrichment (6-mer frequency, TF over GST control). TAAATT was tested, and the binding signal was 1.3 fold enrichment (6-mer frequency, TF over GST control). CCCGAC was tested, and the binding signal was 1.29 fold enrichment (6-mer frequency, TF over GST control). In the case of ATGAGC, the binding signal is reported as 1.29 fold enrichment (6-mer frequency, TF over GST control). GCGATG was tested, and the binding signal was 1.38 fold enrichment (6-mer frequency, TF over GST control). CTCTGG was tested, and the binding signal was 1.36 fold enrichment (6-mer frequency, TF over GST control). TCATAT was tested, and the binding signal was 1.22 fold enrichment (6-mer frequency, TF over GST control). With AAAGCA the binding signal was 1.1 fold enrichment (6-mer frequency, TF over GST control). TAACAA was tested, and the binding signal was 1.33 fold enrichment (6-mer frequency, TF over GST control). In the case of TTCTAT, the binding signal is reported as 1.46 fold enrichment (6-mer frequency, TF over GST control). In the case of TGTTTC, the binding signal is reported as 1.86 fold enrichment (6-mer frequency, TF over GST control). In the case of TTGCGA, the binding signal is reported as 1.29 fold enrichment (6-mer frequency, TF over GST control). In the case of ACAATT, the binding signal is reported as 1.25 fold enrichment (6-mer frequency, TF over GST control). For AATTAC, the binding signal was 1.35 fold enrichment (6-mer frequency, TF over GST control). With CAATCC the binding signal was 1.25 fold enrichment (6-mer frequency, TF over GST control). With GTCTCC the binding signal was 1.45 fold enrichment (6-mer frequency, TF over GST control). For TTTTGC, the binding signal was 1.53 fold enrichment (6-mer frequency, TF over GST control). TGGCTT was tested, and the binding signal was 1.27 fold enrichment (6-mer frequency, TF over GST control). In the case of CTACAT, the binding signal is reported as 1.66 fold enrichment (6-mer frequency, TF over GST control). CATCTC was tested, and the binding signal was 1.25 fold enrichment (6-mer frequency, TF over GST control). In the case of AAAGAC, the binding signal is reported as 1.08 fold enrichment (6-mer frequency, TF over GST control). For ATACCT, the binding signal was 1.12 fold enrichment (6-mer frequency, TF over GST control). GGCCTT was tested, and the binding signal was 1.12 fold enrichment (6-mer frequency, TF over GST control). TCAACC was tested, and the binding signal was 1.3 fold enrichment (6-mer frequency, TF over GST control). In the case of TTCTCA, the binding signal is reported as 1.21 fold enrichment (6-mer frequency, TF over GST control). With ATCTCG the binding signal was 1.36 fold enrichment (6-mer frequency, TF over GST control).

The sequences below were run against T2, ETV3L (Homo sapiens, UniProt Q6ZN32 1-361) in the same assay as above. Conditions: protein: recombinant; tags: N-terminal GST; dsDNA, one strand shown.
T2 sequence: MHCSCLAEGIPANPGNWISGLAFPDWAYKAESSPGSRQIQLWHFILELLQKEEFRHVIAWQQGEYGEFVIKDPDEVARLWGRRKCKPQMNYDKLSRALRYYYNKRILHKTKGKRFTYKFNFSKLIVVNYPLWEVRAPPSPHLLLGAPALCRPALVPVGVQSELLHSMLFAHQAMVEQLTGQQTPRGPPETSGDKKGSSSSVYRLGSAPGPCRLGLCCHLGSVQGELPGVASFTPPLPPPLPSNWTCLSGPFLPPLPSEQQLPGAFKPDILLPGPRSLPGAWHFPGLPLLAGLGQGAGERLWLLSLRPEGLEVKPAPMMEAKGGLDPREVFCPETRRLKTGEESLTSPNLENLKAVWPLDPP
Method in brief: as §1
In the case of CACTAA, the binding signal is reported as 1.28 fold enrichment (6-mer frequency, TF over GST control). In the case of CCGCCT, the binding signal is reported as 1.49 fold enrichment (6-mer frequency, TF over GST control). For AATGTC, the binding signal was 1.22 fold enrichment (6-mer frequency, TF over GST control). With CGATTT the binding signal was 1.17 fold enrichment (6-mer frequency, TF over GST control). With CGTTCG the binding signal was 1.16 fold enrichment (6-mer frequency, TF over GST control). For CTATAT, the binding signal was 1.4 fold enrichment (6-mer frequency, TF over GST control). With TCGCTC the binding signal was 1.37 fold enrichment (6-mer frequency, TF over GST control). For AAAACC, the binding signal was 1.18 fold enrichment (6-mer frequency, TF over GST control). TTTTGG was tested, and the binding signal was 1.48 fold enrichment (6-mer frequency, TF over GST control). For TATTCC, the binding signal was 1.73 fold enrichment (6-mer frequency, TF over GST control). ACGTCC was tested, and the binding signal was 1.59 fold enrichment (6-mer frequency, TF over GST control). ATACCC was tested, and the binding signal was 1.18 fold enrichment (6-mer frequency, TF over GST control). In the case of ATTCTA, the binding signal is reported as 1.22 fold enrichment (6-mer frequency, TF over GST control). For AACTTT, the binding signal was 1.26 fold enrichment (6-mer frequency, TF over GST control). For ATCTAA, the binding signal was 1.19 fold enrichment (6-mer frequency, TF over GST control). With TAAATT the binding signal was 1.32 fold enrichment (6-mer frequency, TF over GST control). For CCCGAC, the binding signal was 1.41 fold enrichment (6-mer frequency, TF over GST control). ATGAGC was tested, and the binding signal was 1.14 fold enrichment (6-mer frequency, TF over GST control). In the case of GCGATG, the binding signal is reported as 1.26 fold enrichment (6-mer frequency, TF over GST control). For CTCTGG, the binding signal was 1.45 fold enrichment (6-mer frequency, TF over GST control). In the case of TCATAT, the binding signal is reported as 1.3 fold enrichment (6-mer frequency, TF over GST control). For AAAGCA, the binding signal was 1.1 fold enrichment (6-mer frequency, TF over GST control). For TAACAA, the binding signal was 1.18 fold enrichment (6-mer frequency, TF over GST control). In the case of TTCTAT, the binding signal is reported as 1.35 fold enrichment (6-mer frequency, TF over GST control). In the case of TGTTTC, the binding signal is reported as 1.84 fold enrichment (6-mer frequency, TF over GST control). For TTGCGA, the binding signal was 1.14 fold enrichment (6-mer frequency, TF over GST control). ACAATT was tested, and the binding signal was 1.23 fold enrichment (6-mer frequency, TF over GST control). With AATTAC the binding signal was 1.25 fold enrichment (6-mer frequency, TF over GST control). CAATCC was tested, and the binding signal was 1.2 fold enrichment (6-mer frequency, TF over GST control). GTCTCC was tested, and the binding signal was 1.67 fold enrichment (6-mer frequency, TF over GST control). In the case of TTTTGC, the binding signal is reported as 1.35 fold enrichment (6-mer frequency, TF over GST control). TGGCTT was tested, and the binding signal was 1.17 fold enrichment (6-mer frequency, TF over GST control). In the case of CTACAT, the binding signal is reported as 1.41 fold enrichment (6-mer frequency, TF over GST control). In the case of CATCTC, the binding signal is reported as 1.32 fold enrichment (6-mer frequency, TF over GST control). With AAAGAC the binding signal was 1.06 fold enrichment (6-mer frequency, TF over GST control). In the case of ATACCT, the binding signal is reported as 1.09 fold enrichment (6-mer frequency, TF over GST control). In the case of GGCCTT, the binding signal is reported as 1.05 fold enrichment (6-mer frequency, TF over GST control). In the case of TCAACC, the binding signal is reported as 1.24 fold enrichment (6-mer frequency, TF over GST control). For TTCTCA, the binding signal was 1.23 fold enrichment (6-mer frequency, TF over GST control). ATCTCG was tested, and the binding signal was 1.38 fold enrichment (6-mer frequency, TF over GST control).

The sequences below were run against T3, ETS2 (Homo sapiens, UniProt P15036 1-469) in the same assay as above. Conditions: protein: recombinant; tags: N-terminal GST; dsDNA, one strand shown.
T3 sequence: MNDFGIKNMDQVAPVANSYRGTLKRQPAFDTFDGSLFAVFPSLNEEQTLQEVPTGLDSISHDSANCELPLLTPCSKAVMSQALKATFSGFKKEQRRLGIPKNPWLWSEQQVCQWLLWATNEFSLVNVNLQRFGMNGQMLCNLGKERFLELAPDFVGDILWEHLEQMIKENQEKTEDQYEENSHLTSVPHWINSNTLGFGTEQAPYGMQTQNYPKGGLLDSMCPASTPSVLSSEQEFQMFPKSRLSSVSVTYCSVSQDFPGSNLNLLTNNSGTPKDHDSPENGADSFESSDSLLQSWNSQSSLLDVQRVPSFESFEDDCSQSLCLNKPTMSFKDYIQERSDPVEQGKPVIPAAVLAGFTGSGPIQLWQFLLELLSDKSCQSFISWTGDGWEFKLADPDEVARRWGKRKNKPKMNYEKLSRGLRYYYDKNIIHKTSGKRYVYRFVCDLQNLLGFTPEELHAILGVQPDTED
Method in brief: as §1
CACTAA was tested, and the binding signal was 1.18 fold enrichment (6-mer frequency, TF over GST control). CCGCCT was tested, and the binding signal was 1.41 fold enrichment (6-mer frequency, TF over GST control). For AATGTC, the binding signal was 1.27 fold enrichment (6-mer frequency, TF over GST control). For CGATTT, the binding signal was 1.26 fold enrichment (6-mer frequency, TF over GST control). CGTTCG was tested, and the binding signal was 1.25 fold enrichment (6-mer frequency, TF over GST control). In the case of CTATAT, the binding signal is reported as 1.54 fold enrichment (6-mer frequency, TF over GST control). In the case of TCGCTC, the binding signal is reported as 1.32 fold enrichment (6-mer frequency, TF over GST control). In the case of AAAACC, the binding signal is reported as 1.11 fold enrichment (6-mer frequency, TF over GST control). With TTTTGG the binding signal was 1.55 fold enrichment (6-mer frequency, TF over GST control). TATTCC was tested, and the binding signal was 1.58 fold enrichment (6-mer frequency, TF over GST control). For ACGTCC, the binding signal was 1.64 fold enrichment (6-mer frequency, TF over GST control). For ATACCC, the binding signal was 1.24 fold enrichment (6-mer frequency, TF over GST control). With ATTCTA the binding signal was 1.3 fold enrichment (6-mer frequency, TF over GST control). In the case of AACTTT, the binding signal is reported as 1.2 fold enrichment (6-mer frequency, TF over GST control). For ATCTAA, the binding signal was 1.2 fold enrichment (6-mer frequency, TF over GST control). With TAAATT the binding signal was 1.17 fold enrichment (6-mer frequency, TF over GST control). With CCCGAC the binding signal was 1.27 fold enrichment (6-mer frequency, TF over GST control). In the case of ATGAGC, the binding signal is reported as 1.26 fold enrichment (6-mer frequency, TF over GST control). GCGATG was tested, and the binding signal was 1.35 fold enrichment (6-mer frequency, TF over GST control). CTCTGG was tested, and the binding signal was 1.19 fold enrichment (6-mer frequency, TF over GST control).
